Test results reported in PubChem BioAssay (EPA / NIEHS).
Records with an inconclusive call do not appear. Activity calls are given as the source filed them. How the source made its calls: active means hit-call score of the fitted dose curve at least 0.9, where 1 is the maximum; inconclusive means response in the unintended direction; inactive means score below 0.9.

molecular target: human Thyroid Receptor Alpha (TRa), THRA (gene 7067) (UniProt P10827); assay: NVS_NR_hTRa_Antagonist: NovaScreen (NVS) Nuclear Receptor Binding Assay for human Thyroid Receptor Alpha Antagonism (TRa) (AID 2283362)
Sequence (P10827 whole entry, looked up): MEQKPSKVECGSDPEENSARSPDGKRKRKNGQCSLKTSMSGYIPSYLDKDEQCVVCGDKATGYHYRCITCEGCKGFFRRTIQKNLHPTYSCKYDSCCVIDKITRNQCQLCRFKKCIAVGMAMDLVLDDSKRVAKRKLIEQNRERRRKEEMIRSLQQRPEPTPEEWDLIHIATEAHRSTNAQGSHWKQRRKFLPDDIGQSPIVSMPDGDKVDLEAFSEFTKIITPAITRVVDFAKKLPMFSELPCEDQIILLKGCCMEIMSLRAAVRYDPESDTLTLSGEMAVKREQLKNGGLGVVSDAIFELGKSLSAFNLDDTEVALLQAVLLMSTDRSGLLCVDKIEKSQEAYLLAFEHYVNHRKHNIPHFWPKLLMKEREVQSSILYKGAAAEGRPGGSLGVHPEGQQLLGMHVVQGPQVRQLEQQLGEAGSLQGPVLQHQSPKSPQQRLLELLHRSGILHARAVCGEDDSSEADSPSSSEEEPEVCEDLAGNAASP
Protocol: NVS_NR_hTRa_Antagonist is a biochemical, single-readout assay that uses extracted gene-proteins in a cell-free assay. Measurements were taken 1 hour after chemical dosing in a 384-well plate.NVS_NR_hTRa_Antagonist is one of one assay component(s) measured or calculated from the NVS_NR_hTRa_Antagonist assay. It is designed to make measurements of enzyme-linked immunosorbent assay, a form of binding reporter, as detected with chemiluminescence signals by AlphaLISA immunoassay technology.Data from the assay component NVS_NR_hTRa_Antagonist was analyzed into 1 assay endpoint. This assay endpoint, NVS_NR_hTRa_Antagonist, was analyzed in the positive analysis fitting direction relative to DMSO as the negative control and baseline of activity. Using a type of binding reporter, loss-of-signal activity can be used to understand changes in the binding as they relate to the gene THRA. Furthermore, this assay endpoint can be referred to as a primary readout, because the performed assay has only produced 1 assay endpoint. To generalize the intended target to other relatable targets, this assay endpoint is annotated to the nuclear receptor intended target family, where the subfamily is non-steroidal.
Binding assays used specific radioligands (tritiated, iodinated) with non-radioactive competitive displacement ligands in agonist or antagonist protocols (as indicated) and various reference compounds and inhibitors to titrate specific binding to receptors and transporters. Most enzyme assays (CYPs, kinases, phosphatases, proteases, HDACs) used recombinant protein and specific substrates (fluorescence mostly, some colorimetric and radioactive) and inhibitors, followed by a biochemical separation of substrate and product. All assays for the biochemical HTS were initially run in duplicate at a single concentration (10 uM for CYP450 assays and 25 uM for all others). […] Each assay was run with positive and negative controls, and concurrent controls on every plate. The follow-up (secondary) screen tested active chemical-pairs in concentration series, as well as a few additional assays not tested in the primary screen, some selected negative inactives, and several cases re-run in the concentration series for confirmatory purposes.

| SMILES | outcome | AC50 |
| --- | --- | --- |
| CCOC(=O)C(C)OC(=O)c1cc(Oc2ccc(C(F)(F)F)cc2Cl)ccc1[N+](=O)[O-] (configuration not stated) | inactive | – |
| Clc1nc(Cl)nc(Nc2ccccc2Cl)n1 | – | 25 µM (active) |
| CCN(CC)c1nc(C)cc(OP(=S)(OC)OC)n1 | inactive | – |
| CC(C)(C)C(=O)C(Oc1ccc(Cl)cc1)n1cncn1 (configuration not stated) | inactive | – |
| CCCCC(C#N)(Cn1cncn1)c1ccc(Cl)cc1 (configuration not stated) | inactive | – |
| N#Cc1c(Cl)cccc1Cl | inactive | – |
| CN=C=S | inactive | – |
| OC(c1ccc(Cl)cc1)(c1ccc(Cl)cc1)C(Cl)(Cl)Cl | inactive | – |
| CNC(=O)Oc1cccc2ccccc12 | inactive | – |
| COP(=S)(OC)Oc1ccc([N+](=O)[O-])c(C)c1 | inactive | – |
| Cc1cnc(C2=NC(C)(C(C)C)C(=O)N2)c(C(=O)O)c1 (configuration not stated) | inactive | – |
| CCCCC(O)(Cn1cncn1)c1ccc(Cl)cc1Cl (configuration not stated) | inactive | – |
